Compound activity: PubChem BioAssay, several laboratories
CR mimetic SO: reduction of superoxide in aged yeast, primary screen, HTS. S. cerevisiae aged cells, superoxide DHE fluorescence; hits give low values. 0.18% of 330,000 active. superoxide response (% of plate mean), % at 10 µM;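 active = superoxide response under a set limit, about three screen SD below normal, cut at about 65% in these data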;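 note: yeast aged for seven days with compound at 30 °C before DHE staining; 100% = average MFI of all compound-treated wells on the plate with controls excluded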
NRP1-CendR mod: modulators of CendR peptide binding to NRP-1, primary screen, biochemical, fluorescence polarization, uHTS. Neuropilin-1 (Homo sapiens), O14786. FAM-RPARPAR peptide binding to NRP-1. inhibition, % at 25 µM. 0.85% of 360,000 active;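 active = inhibition or corrected inhibition above about 18%, plus a signal ratio from 0.5 to 1.5, limit read from the data, passing the limit was not always enough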
APOBEC3G inh: APOBEC3G DNA deaminase inhibitors, primary screen, biochemical, fluorescence, single-stranded DNA substrate, uHTS. recombinant A3G, ssDNA deamination FAM/TAMRA fluorescence. inhibition, % at 20 µM. 0.28% of 330,000 active. DNA dC->dU-editing enzyme APOBEC-3G (Homo sapiens), Q9HC16;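 active = inhibition of at least 40% at 20 µM, with no more than 30% in the related APOBEC3A deaminase screen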;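 note: plate controls were DMSO wells with A3G for no effect and wells lacking A3G enzyme for full effect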
Target sequence (Q9HC16 whole entry, looked up): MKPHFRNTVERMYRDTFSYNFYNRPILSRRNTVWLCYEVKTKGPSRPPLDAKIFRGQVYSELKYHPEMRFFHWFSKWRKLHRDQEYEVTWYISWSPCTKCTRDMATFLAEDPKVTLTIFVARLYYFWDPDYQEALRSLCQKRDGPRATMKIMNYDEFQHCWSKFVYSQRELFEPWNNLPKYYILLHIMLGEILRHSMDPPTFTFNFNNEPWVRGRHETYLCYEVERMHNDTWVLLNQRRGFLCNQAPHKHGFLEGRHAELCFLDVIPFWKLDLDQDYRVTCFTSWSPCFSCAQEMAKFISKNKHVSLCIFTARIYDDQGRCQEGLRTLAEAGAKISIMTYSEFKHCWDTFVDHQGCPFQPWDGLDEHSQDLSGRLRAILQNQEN
ALR H2O2 inh: inhibitors of human ALR sulfhydryl oxidase, primary screen, biochemical, H2O2 detection, HRP-luminol luminescence, single point; purified ALR, DTT oxidation; FAD-linked sulfhydryl oxidase ALR (Homo sapiens), P55789; inhibition, % (test concentration not listed); 3.8% of 290,000 active;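 active = mean replicate inhibition above about 79%, with every replicate also reaching it, limit read from the data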
APOBEC3A inh: APOBEC3A ssDNA deaminase inhibitors, primary screen, selectivity assay for APOBEC3G inhibitor project, biochemical, FAM/TAMRA oligo cleavage fluorescence; DNA dC->dU-editing enzyme APOBEC-3A (Homo sapiens), P31941; recombinant A3A, FAM/TAMRA ssDNA deamination fluorescence; inhibition, % at 20 µM; 0.41% of 330,000 active;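 active = at least 40% inhibition at 20 µM here, with at most 30% in a related deaminase screen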;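 note: plate controls were A3A with DMSO for no effect and wells lacking A3A enzyme for full effect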
Target sequence (P31941 whole entry, looked up): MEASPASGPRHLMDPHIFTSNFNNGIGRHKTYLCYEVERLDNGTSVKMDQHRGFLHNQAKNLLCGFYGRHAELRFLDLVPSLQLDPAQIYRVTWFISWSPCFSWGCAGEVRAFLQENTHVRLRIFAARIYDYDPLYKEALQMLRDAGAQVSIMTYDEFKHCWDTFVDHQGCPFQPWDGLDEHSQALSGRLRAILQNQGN
M18AAP inhibitor: PfM18AAP inhibitors, malaria aminopeptidase, primary screen, biochemical, QFRET, recombinant enzyme; H-Glu-NHMec fluorogenic cleavage; inhibition, % at 7.35 µM; 1.2% of 290,000 active; AID 1822, 2009;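 active = inhibition above the campaign mean inhibition over all tested compounds plus 3 SD, cut at about 28% in these data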;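 note: 0% = plate median of test compound wells and 100% = 2 mM ZnCl2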
The depositor's hits bear a star; x = not tested or not shown. Compounds with a hit are over-represented: about 5.2% of the library has one in this group of screens.

SMILES	CR mimetic SO	NRP1-CendR mod	APOBEC3G inh	ALR H2O2 inh	APOBEC3A inh	M18AAP inhibitor
Cc1nc(NC(C)c2ccccc2)c2c3c(sc2n1)CCC3 (stereo not given)	91	3	-6	30	-2	-3
CCOC(=O)C1CCCN(C2=NC(=O)/C(=C/c3ccc(N(C)C)cc3)S2)C1 (stereo not given)	92	-134	2	100*	0	-2
Cc1ccc(CN2CCSc3ccc(C(=O)NCCCN4CCOCC4)cc32)cc1	104	12	-7	98*	-6	3
COc1ccc(N2CCN(C3C(=O)Nc4ccccc4-n4nnnc43)CC2)cc1 (stereo not given)	x	22	x	x	x	x
O=C1N(Cc2cccc(Cl)c2)C[C@@H]2C[C@@H](c3c[nH]c4ccccc34)N3CCC[C@@]123	90	-183	-4	-25	4	1
CC(C)Oc1ccc(C(=O)NN2C(=O)NC3(CCCCC3)C2=O)cc1	77	7	0	-1	0	x
Cc1c(N)cccc1N	87	10	3	86*	-6	x
N/C(=N\O)c1ccc(N2CCN(c3ncccc3C(F)(F)F)CC2)nc1	78	10	-1	91*	2	-4
CCN(Cc1ccccc1)Cc1ccc(OCc2ccccc2)cc1	81	8	-6	0	-10	-7
COc1ccccc1CNC(=O)c1ccc2ccccc2n1	112	5	0	6	-1	16
Cc1cc(N/N=C/c2ccc(N(C)C)cc2)nc(NCc2ccccc2)n1	94	-6	7	30	4	3
CCN(CC(=O)Nc1cc(Cl)ccc1C)C(=O)CCOc1ccc(C)cc1	100	-5	-9	-2	11	x
CSc1sccc1/C=C(/C#N)C(=O)c1ccco1	106	-32	-6	7	-1	31*
CC(Sc1ncccn1)C(=O)Nc1ccc2c(c1)OCO2 (stereo not given)	77	16	-1	x	2	x
Cc1ccc(NCc2ccc([N+](=O)[O-])s2)cc1	100	-4	1	98*	-3	1
N#Cc1cccnc1N1CCN(C(C(=O)NC2CCCC2)c2ccco2)CC1 (stereo not given)	x	1	x	x	x	x
CC(C)N(c1ccccc1)c1ccc(NC(=S)NCCN(C)C)cc1	103	2	-6	99*	1	18
Cc1ccc(N=c2oc3cc(O)ccc3cc2C(N)=O)cc1	104	-20	3	96*	8	2
CCNC(=S)N/N=C(\C)c1ccc2ccccc2c1	96	x	-19	x	4	-3
Cn1c(=O)n(Cc2ccco2)c(=N)c2c3c(sc21)CCC3	108	-12	-2	76*	7	-4
CN(C)S(=O)(=O)c1ccc(N2CCCC2)c(C(=O)Nc2ccccc2F)c1	110	2	5	-5	7	x
NC(=O)CC(NC(=O)Cc1cccc2ccccc12)c1ccc(N2CCC(Br)CC2)c([N+](=O)[O-])c1 (stereo not given)	102	16	-6	3	-1	x
CCCN1CCC(NC(=O)Nc2cc(Cl)ccc2OC)CC1	84	10	-11	x	-2	-2
CC(=O)c1cn(CCCCCCCn2cc(C(C)=O)c(=O)[nH]c2=O)c(=O)[nH]c1=O	78	4	-8	1	-3	1
COc1ccccc1N1C(=O)CC(Sc2n[nH]c(-c3cccc(C)c3)n2)C1=O (stereo not given)	101	-2	31	99*	-5	-60
SMILES	CR mimetic SO	NRP1-CendR mod	APOBEC3G inh	ALR H2O2 inh	APOBEC3A inh	M18AAP inhibitor
S=C(Nc1cc(Cl)cc(Cl)c1)NC1CCN(Cc2ccccc2)CC1	97	-14	-7	-18	-3	-3
Cc1nnc2sc(-c3ccc(NC(=O)c4ccc(-c5ccc(Br)cc5)o4)cc3)nn12	x	x	x	x	x	3
O=c1cc(-c2ccccc2)[nH]c2[nH]n(-c3ccccc3)c(=O)c12	102	-8	1	99*	1	-5
CSc1ccc(CNc2ncc(-c3cccc([N+](=O)[O-])c3)n2C)cc1	91	17	-9	98*	-3	6
Cc1onc(C(=O)N2CCN(c3ccccc3)CC2)c1[N+](=O)[O-]	105	11	1	95*	3	-3
COc1cccc(CSCC(=O)NCCc2ccccc2)c1OC	105	5	-5	-21	1	1
CC(=O)Nc1ccc(S(=O)(=O)NNC(=O)COc2cc(C)ccc2C(C)C)cc1	105	0	1	99*	-5	-2
CCOC(=O)c1c(N2C(=O)Nc3ccccc3N2O)n[nH]c1-c1cccc(Cl)c1	114	13	-6	-4	-1	-2
CN(C)c1ccc(C(=O)N2CC(=O)N(CCc3ccccc3)C(=O)C2)cc1	85	-2	-8	40	-3	1
CC(=O)OCC(=O)C1(O)CCC2C3CCC4=CC(=O)CCC4(C)C3(Cl)C(O)CC21C (stereo not given)	x	2	x	x	x	x
Cc1ccccc1OCC(O)CNC1CCC(NCC(O)COc2ccccc2C)CC1 (stereo not given)	104	20*	-2	-6	2	-4
Cc1ccc(-c2nc3cnccn3c2Nc2ccccc2)o1	96	-10	19	98*	-6	x
C=CCn1c(N)cc(=O)nc1SCC(=O)Nc1ccc(C)cc1	112	-1	-5	99*	-2	-12
CCN1CC(c2ccccc2)C(c2ccc(Cl)cc2)=N1 (stereo not given)	100	0	-5	95*	-2	-4
O=S(=O)(Nc1ccc(N2CCOCC2)cc1)c1ccc(Cl)s1	103	0	-4	98*	-4	20
Cc1nn(CC(=O)NCCCN2CCCCC2)c(=O)c2cc(-c3ccccc3)nn12	106	6	-10	3	-8	-4
COc1ccc(NS(=O)(=O)c2ccc3nc(COc4ccc(C#N)cc4)[nH]c3c2)cc1	100	-5	0	98*	1	-9
O=C(N/N=C/c1sc(=O)[nH]c1-[n+]1ccccc1)c1ccccc1[O-]	99	18	-8	4	-3	11
Cc1cc(Cl)c(OCCOCCN2CCC(C)CC2)c(Br)c1	105	4	-4	-1	6	-4
